Assay results published in PubChem BioAssay (NCI).
This is part of a sample that, as a whole, favours compounds with a hit. Of some 79,000 tested, about 15% had one in any assay. Values without a mark were called inactive. No stated cut-off is given here; in the data, active means growth inhibition above about 70%; inactive means the rest.

Experiment: NCI Yeast Anticancer Drug Screen. Data for the bub3 strain (AID 167)
Settings: S. cerevisiae bub3 mutant strain, at 50.0 µM, stronger effect = higher value
In short: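 Yeast carrying a defined mutation is treated with each compound, and growth is compared with that of vehicle-exposed cells to give inhibition.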

Row | Structure (SMILES) | growth inhibition [%]
1 | CCCCCCCCCCCCCCCCCCCCOC1OC(COC(C)=O)C(OC(C)=O)C(OC(C)=O)C1OC(C)=O (stereo not given) | -5.7
2 | O=C1/C(=C/c2ccc(Cl)cc2)CCC1CCN1CCOCC1 (stereo not given) | 41.2
3 | Nc1ccc2c(c1)NCC2 | -14.9
4 | N#CCCN(C1=NN(C(=O)CC(=O)Nc2cccc(Cl)c2)C(c2ccccc2)C1)c1ccccc1Cl (stereo not given) | -14.9
5 | COC1=NCc2ccccc2-c2ccccc21 | 27.5
6 | CNc1nnnn1C1OC(CO)C(O)C1O (stereo not given) | -10.7
7 | Cc1cc(C(=O)NN)no1 | -7.15
8 | Cn1c(=O)c2c(nc(CCCCCCCCc3nc4c(c(=O)n(C)c(=O)n4C)n3C)n2C)n(C)c1=O | -14.8
9 | S=C1Cc2c([nH]c3ccccc23)-c2ccccc2N1 | 23.2
10 | CCC1OC(=O)CC(O)C(C)C(OC2OC(C)CC(N(C)C)C2O)C(CC=O)CC(C)C(=O)/C=C/C2(C)OC2C1C (stereo not given) | -14
11 | CC(C)CCC(=O)OC/C(=N\Nc1ccc([N+](=O)[O-])cc1[N+](=O)[O-])c1ccc(-c2ccccc2)cc1 | 1.9
12 | CC(O)CN1CCCC1 (stereo not given) | 0.6
13 | COc1cc(CC2C(=O)OCC2C2(c3ccc4c(c3)OCO4)SCCCS2)cc(OC)c1OC (stereo not given) | 3.2
14 | O=C1CN(C(=O)Nc2ccccc2)c2ccccc2N1 | 7
15 | COc1cc(CCl)c(OC)cc1Cl | 13.6
16 | CN(C)CCCN1c2ccccc2Sc2cnccc21 | -1.45
17 | O=C1CSc2nc3ccc(Br)cc3c(=O)n21 | 18.6
18 | CC(C)(C)c1ccnc(C(O)(C(F)(F)F)C(F)(F)F)c1 | -7.75
19 | N/C(=N\N=C\C1CC2C=CC1C2)NO (stereo not given) | -16.6
20 | CC1SC2=NC3=C(c4ccccc4C3=O)C(c3ccc(Br)cc3)N2C1=O (stereo not given) | -37

Row | Structure (SMILES) | growth inhibition [%]
21 | CC(C)C(O)C[N+](=O)[O-] (stereo not given) | 13.6
22 | Cc1cc2nc3c(=O)[nH]c(=O)nc-3n(CCOC(=O)CCC(=O)O)c2cc1C | 3.1
23 | Cc1cc(=O)c2c(Br)ccc(Br)c2[nH]1 | 7.3
24 | CC(C=O)CCC(C)(O)C=O (stereo not given) | -10.5
25 | c1ccc(CC2=NCCc3ccccc32)cc1 | -2.6
26 | NC(=O)c1ccccc1NC(=O)C(=O)C(c1cnc2ccc([N+](=O)[O-])cc2n1)[N+](=O)[O-] (stereo not given) | 5.85
27 | CCCOC(=O)CC(CC(=O)OCCC)C(=O)OCCC | 37.2
28 | CN(C)NC1=C([N+](=O)[O-])C=NN(c2ccccc2)C1 | 22.1
29 | O=C1c2ccc3ccccc3c2C(=O)c2ccc3ccccc3c21 | -12.3
30 | Clc1nnc(-c2ccccc2)s1 | 8.2
31 | CCCCc1ccc2[n+](c1)C(C(=O)OCC)=PC2 (stereo not given) | -19.9
32 | COC(=O)/C(=N/O)C(C(=O)C=C(C)C)C(=O)C(=O)Nc1nc2ccc([N+](=O)[O-])cc2s1 (stereo not given) | 5.95
33 | COCOS(C)(=O)=O | 9.4
34 | COC(=O)C1CC[N-]CC1.COC(=O)C1CC[N-]CC1.[Cl][Pt+2][Cl] | -4.15
35 | Cc1cccc(C)[n+]1[O-] | 16.5
36 | NC(=S)n1nc(-c2ccccc2)c(N=Nc2ccccc2[N+](=O)[O-])c1-c1ccccc1 | 3.6
37 | NC(CSC(=O)c1ccccc1)C(=O)O (stereo not given) | -30.2
38 | CCCCCCCCCCCCSC(=O)NCCC | 3.45
39 | O=[N+]([O-])c1cc(N(c2ccccc2)c2ccccc2)cc([N+](=O)[O-])c1 | -2.8
40 | N#CC(CC(=O)NN)C(=O)NN (stereo not given) | -38.7

Experiment: NCI Yeast Anticancer Drug Screen. Data for the mlh1 rad18 strain (AID 175)
Settings: S. cerevisiae mlh1 rad18 strain growth inhibition; at 50.0 µM; stronger effect = higher value
In short: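 Read-out is yeast growth inhibition, calculated against vehicle-only controls. The compound was applied to a strain engineered with DNA damage repair alterations.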

Row | Structure (SMILES) | growth inhibition [%]
41 | CCCCCCCCCCCCCCCCCCCCOC1OC(COC(C)=O)C(OC(C)=O)C(OC(C)=O)C1OC(C)=O (stereo not given) | -20.4
42 | O=C1/C(=C/c2ccc(Cl)cc2)CCC1CCN1CCOCC1 (stereo not given) | 59.2
43 | Nc1ccc2c(c1)NCC2 | -16.6
44 | N#CCCN(C1=NN(C(=O)CC(=O)Nc2cccc(Cl)c2)C(c2ccccc2)C1)c1ccccc1Cl (stereo not given) | -30.9
45 | COC1=NCc2ccccc2-c2ccccc21 | -28.9
46 | CNc1nnnn1C1OC(CO)C(O)C1O (stereo not given) | -21.4
47 | Cc1cc(C(=O)NN)no1 | -8.15
48 | Cn1c(=O)c2c(nc(CCCCCCCCc3nc4c(c(=O)n(C)c(=O)n4C)n3C)n2C)n(C)c1=O | -14.7
49 | S=C1Cc2c([nH]c3ccccc23)-c2ccccc2N1 | 2.45
50 | CCC1OC(=O)CC(O)C(C)C(OC2OC(C)CC(N(C)C)C2O)C(CC=O)CC(C)C(=O)/C=C/C2(C)OC2C1C (stereo not given) | 1.8
51 | CC(C)CCC(=O)OC/C(=N\Nc1ccc([N+](=O)[O-])cc1[N+](=O)[O-])c1ccc(-c2ccccc2)cc1 | 14.8
52 | CC(O)CN1CCCC1 (stereo not given) | 9.35
53 | COc1cc(CC2C(=O)OCC2C2(c3ccc4c(c3)OCO4)SCCCS2)cc(OC)c1OC (stereo not given) | 26.8
54 | O=C1CN(C(=O)Nc2ccccc2)c2ccccc2N1 | -5.5
55 | COc1cc(CCl)c(OC)cc1Cl | -28.4
56 | CN(C)CCCN1c2ccccc2Sc2cnccc21 | 15.3
57 | O=C1CSc2nc3ccc(Br)cc3c(=O)n21 | 20.9
58 | CC(C)(C)c1ccnc(C(O)(C(F)(F)F)C(F)(F)F)c1 | -12.4
59 | N/C(=N\N=C\C1CC2C=CC1C2)NO (stereo not given) | -4.55
60 | CC1SC2=NC3=C(c4ccccc4C3=O)C(c3ccc(Br)cc3)N2C1=O (stereo not given) | -32.8

Row | Structure (SMILES) | growth inhibition [%]
61 | CC(C)C(O)C[N+](=O)[O-] (stereo not given) | 16.6
62 | Cc1cc2nc3c(=O)[nH]c(=O)nc-3n(CCOC(=O)CCC(=O)O)c2cc1C | 3.95
63 | Cc1cc(=O)c2c(Br)ccc(Br)c2[nH]1 | -13.8
64 | CC(C=O)CCC(C)(O)C=O (stereo not given) | 1.45
65 | c1ccc(CC2=NCCc3ccccc32)cc1 | -8.7
66 | NC(=O)c1ccccc1NC(=O)C(=O)C(c1cnc2ccc([N+](=O)[O-])cc2n1)[N+](=O)[O-] (stereo not given) | 28.8
67 | CCCOC(=O)CC(CC(=O)OCCC)C(=O)OCCC | -2.5
68 | CN(C)NC1=C([N+](=O)[O-])C=NN(c2ccccc2)C1 | 51.6
69 | O=C1c2ccc3ccccc3c2C(=O)c2ccc3ccccc3c21 | -16.8
70 | Clc1nnc(-c2ccccc2)s1 | 9.5
71 | CCCCc1ccc2[n+](c1)C(C(=O)OCC)=PC2 (stereo not given) | -11.9
72 | COC(=O)/C(=N/O)C(C(=O)C=C(C)C)C(=O)C(=O)Nc1nc2ccc([N+](=O)[O-])cc2s1 (stereo not given) | 6.25
73 | COCOS(C)(=O)=O | -3.65
74 | COC(=O)C1CC[N-]CC1.COC(=O)C1CC[N-]CC1.[Cl][Pt+2][Cl] | 21.2
75 | Cc1cccc(C)[n+]1[O-] | 0.65
76 | NC(=S)n1nc(-c2ccccc2)c(N=Nc2ccccc2[N+](=O)[O-])c1-c1ccccc1 | 9.45
77 | NC(CSC(=O)c1ccccc1)C(=O)O (stereo not given) | -19.9
78 | CCCCCCCCCCCCSC(=O)NCCC | 1.4
79 | O=[N+]([O-])c1cc(N(c2ccccc2)c2ccccc2)cc([N+](=O)[O-])c1 | -22.6
80 | N#CC(CC(=O)NN)C(=O)NN (stereo not given) | -22.5
